In PubChem BioAssay AID1159580 (chemical genetic matrix, 2015):
The campaign covered roughly 5,500 compounds. About 2,000 (36%) were called active. About 18% were inconclusive and are not listed. Rule as the data show it: active = normalized growth mostly below about 0.91 (no sharp cut-off); inconclusive = no clear call, values can overlap the other calls; inactive = mostly above about 0.92. Some of the results follow.

Assay: chemical genetic growth profiling, strain panel (AID 1159580);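 also: tested at 20 µM; growth read once vehicle control cultures reached saturation at 30 °C; 1 = growth at the plate median or of vehicle wells; lower values mean less growth of the strain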
Details: growth OD

Measured: normalized growth

CC1(C)C2CC[C@]3(C)C(C(=O)C=C4[C@@H]5C[C@@](C)(C(=O)O)CC[C@]5(C)CC[C@]43C)[C@@]2(C)CC[C@@H]1OC(=O)CCC(=O)O (stereo partly drawn)
inactive: S. cerevisiae deletion strains, locus YKL009W, strain mrt4, hits give low values 0.975 | S. cerevisiae deletion strains, locus YKL068W, hits give low values 0.986 | S. cerevisiae deletion strains, locus YKL085W, strain MDH1 (second series), hits give low values 0.984 | S. cerevisiae deletion strains, locus YKL085W, strain MDH1, hits give low values 0.984 | S. cerevisiae deletion strains, locus YKL160W, strain elf1, hits give low values 0.938 | S. cerevisiae deletion strains, locus YKL190W, strain CNB1, hits give low values 0.991 | S. cerevisiae deletion strains, locus YKR001C, strain vps1, hits give low values 0.999 | S. cerevisiae deletion strains, locus YKR026C, strain gcn3, hits give low values 0.987 | S. cerevisiae deletion strains, locus YKR091W, strain srl3, hits give low values 0.989 | S. cerevisiae deletion strains, locus YLL001W, strain dnm1, hits give low values 1 | S. cerevisiae deletion strains, locus YLL026W, hits give low values 0.977 | S. cerevisiae deletion strains, locus YLL041C, strain sdh2, hits give low values 0.982 | S. cerevisiae deletion strains, locus YLR027C, strain aat2, hits give low values 1 | S. cerevisiae deletion strains, locus YLR039C, strain RIC1, hits give low values 0.944 | S. cerevisiae deletion strains, locus YLR058C, strain SHM2, hits give low values 0.986 | S. cerevisiae deletion strains, locus YLR102C, strain apc9, hits give low values 0.996 | S. cerevisiae deletion strains, locus YLR221C, strain rsa3, hits give low values 1 | S. cerevisiae deletion strains, locus YLR258W, strain gsy2, hits give low values 0.98 | S. cerevisiae deletion strains, locus YLR262C, strain YPT6 (second series), hits give low values 0.962 | S. cerevisiae deletion strains, locus YLR262C, strain YPT6, hits give low values 0.91 | S. cerevisiae deletion strains, locus YLR268W, strain sec22, hits give low values 0.998 | S. cerevisiae deletion strains, locus YLR320W, strain mms22, hits give low values 0.999 | S. cerevisiae deletion strains, locus YLR330W, strain CHS5, hits give low values 0.992 | S. cerevisiae deletion strains, locus YLR342W, strain FKS1 (second series), hits give low values 0.995 | S. cerevisiae deletion strains, locus YLR342W, strain FKS1, hits give low values 0.985 | S. cerevisiae deletion strains, locus YLR357W, strain rsc2, hits give low values 0.967 | S. cerevisiae deletion strains, locus YLR370C, strain arc18, hits give low values 0.967 | S. cerevisiae deletion strains, locus YLR371W, strain rom2, hits give low values 1 | S. cerevisiae deletion strains, locus YLR384C, strain iki3, hits give low values 0.983 | S. cerevisiae deletion strains, locus YLR418C, strain cdc73, hits give low values 0.968 | S. cerevisiae deletion strains, locus YML016C, strain PPZ1, hits give low values 1 | S. cerevisiae deletion strains, locus YML032C, strain rad52, hits give low values 0.994 | S. cerevisiae deletion strains, locus YML120C, strain ndi1, hits give low values 0.997 | S. cerevisiae deletion strains, locus YML124C, strain tub3, hits give low values 1 | S. cerevisiae deletion strains, locus YMR058W, strain fet3, hits give low values 1.04 | S. cerevisiae deletion strains, locus YMR078C, strain ctf18, hits give low values 0.976 | S. cerevisiae deletion strains, locus YMR125W, strain sto1, hits give low values 0.975 | S. cerevisiae deletion strains, locus YMR129W, hits give low values 0.99 | S. cerevisiae deletion strains, locus YMR205C, strain PFK2, hits give low values 0.97 | S. cerevisiae deletion strains, locus YMR223W, strain ubp8, hits give low values 0.973 | S. cerevisiae deletion strains, locus YMR231W, strain pep5, hits give low values 0.978 | S. cerevisiae deletion strains, locus YMR263W, strain SAP30, hits give low values 1 | S. cerevisiae deletion strains, locus YMR307W, strain GAS1, hits give low values 1.01 | S. cerevisiae deletion strains, locus YNL067W, strain RPL9B, hits give low values 1.02 | S. cerevisiae deletion strains, locus YNL071W, strain lat1, hits give low values 0.994 | S. cerevisiae deletion strains, locus YNL183C, strain NPR1, hits give low values 0.991 | S. cerevisiae deletion strains, locus YNL209W, strain ssb2, hits give low values 0.967 | S. cerevisiae deletion strains, locus YNL233W, strain BNI4, hits give low values 1.03 | S. cerevisiae deletion strains, locus YNL248C, strain rpa49, hits give low values 0.909 | S. cerevisiae deletion strains, locus YNL250W, strain rad50, hits give low values 0.949 | S. cerevisiae deletion strains, locus YNL271C, strain bni1, hits give low values 0.983 | S. cerevisiae deletion strains, locus YNL298W, strain CLA4, hits give low values 0.997 | S. cerevisiae deletion strains, locus YNL307C, strain MCK1, hits give low values 0.992 | S. cerevisiae deletion strains, locus YNL322C, strain KRE1 (second series), hits give low values 0.979 | S. cerevisiae deletion strains, locus YNL322C, strain KRE1, hits give low values 0.99 | S. cerevisiae deletion strains, locus YNR049C, strain mso1, hits give low values 0.983 | S. cerevisiae deletion strains, locus YNR052C, strain pop2, hits give low values 0.975 | S. cerevisiae deletion strains, locus YOL006C, strain TOP1, hits give low values 1.04 | S. cerevisiae deletion strains, locus YOL012C, strain htz1 1.07 | S. cerevisiae deletion strains, locus YOL147C, strain pex11, hits give low values 0.989 | S. cerevisiae deletion strains, locus YOR001W, strain rrp6, hits give low values 1.03 | S. cerevisiae deletion strains, locus YOR061W, strain CKA2, hits give low values 0.991 | S. cerevisiae deletion strains, locus YOR069W, strain VPS5, hits give low values 0.982 | S. cerevisiae deletion strains, locus YOR070C, strain gyp1, hits give low values 0.986 | S. cerevisiae deletion strains, locus YOR080W, strain dia2, hits give low values 1.01 | S. cerevisiae deletion strains, locus YOR083W, strain WHI5, hits give low values 0.891 | S. cerevisiae deletion strains, locus YOR106W, strain vam3, hits give low values 0.896 | S. cerevisiae deletion strains, locus YOR136W, strain idh2, hits give low values 0.998 | S. cerevisiae deletion strains, locus YOR144C, strain elg1, hits give low values 1 | S. cerevisiae deletion strains, locus YOR184W, strain ser1, hits give low values 0.96 | S. cerevisiae deletion strains, locus YOR231W, strain MKK1, hits give low values 1.06 | S. cerevisiae deletion strains, locus YOR265W, strain rbl2, hits give low values 0.974 | S. cerevisiae deletion strains, locus YOR270C, strain vph1, hits give low values 0.867 | S. cerevisiae deletion strains, locus YOR290C, strain snf2, hits give low values 0.96 | S. cerevisiae deletion strains, locus YOR316C, strain cot1, hits give low values 0.992 | S. cerevisiae deletion strains, locus YPL051W, strain arl3, hits give low values 0.966 | S. cerevisiae deletion strains, locus YPL055C, strain LGE1, hits give low values 1.08 | S. cerevisiae deletion strains, locus YPL078C, strain atp4, hits give low values 0.962 | S. cerevisiae deletion strains, locus YPL106C, strain sse1, hits give low values 0.986 | S. cerevisiae deletion strains, locus YPL240C, strain hsp82, hits give low values 0.978 | S. cerevisiae deletion strains, locus YPL241C, strain CIN2, hits give low values 0.992 | S. cerevisiae deletion strains, locus YPL256C, strain CLN2, hits give low values 1.05 | S. cerevisiae deletion strains, locus YPR119W, strain clb2, hits give low values 0.992 | S. cerevisiae deletion strains, locus YPR141C, strain kar3, hits give low values 0.999 | S. cerevisiae deletion strains, locus YPR163C, strain tif3, hits give low values 0.983 | S. cerevisiae deletion strains, locus YPR167C, strain met16, hits give low values 0.99 | S. cerevisiae deletion strains, strain wtn01, hits give low values 0.976 | S. cerevisiae strains, strain wild type, hits give low values 0.991
